Reference: PubChem BioAssay (NCI)
The panel holds about 79,000 compounds, 15% with a hit somewhere; the sample as a whole holds those more often. A number with no mark means an inactive call. Active and inactive are the calls of the source. Rule as the data show it: active = growth inhibition above about 70%; inactive = the rest.

test: NCI Yeast Anticancer Drug Screen. Data for the mec2-1 strain (AID 157); settings: S. cerevisiae mec2-1 strain, at 50.0 µM (retest, dose inferred, filed as 5.0), stronger effect = higher value
Summary of the method: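 Test agents were screened against the mec2-1 yeast strain, with defined DNA repair or cell cycle alteration. Growth was scored as inhibition against vehicle-only controls.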

Q: For NS(=O)(=O)c1ccc(N=Cc2c3ccccc3nc3cc(Cl)ccc23)cc1, which growth inhibition is on record?
A: 28%

Q: For Nc1ccc(O)c(=O)cc1, which growth inhibition is on record?
A: 11%

Q: Which growth inhibition does the source give for Oc1ccc[nH]c1=S here?
A: 12%

Q: For COc1cccc2c1C(=O)c1c(O)c3c(c(O)c1C2=O)C[C@@](O)(/C(C)=N/NC(=O)c1ccc(Cl)c(Cl)c1)C[C@@H]3OC1CC(N)C(O)C(C)O1 (some centres not stated), which growth inhibition is on record?
A: 99% (active)

Q: For O=C1c2ccccc2C(=O)c2c1ccc(O)c2O.[Cu], which growth inhibition is on record?
A: 95% (active)

Q: Which growth inhibition does the source give for CCC(=O)C(C(=O)CC)c1c(OC(=O)c2ccccc2)ccc(O)c1C(=O)OC here?
A: 16%

Q: With CC(C)CCCC(C)C1CCC2(C)C3=CCC4C(C)(CCC(O)C4(C)C)C3=CCC12C (configuration not stated) as the compound, how does the growth inhibition read?
A: 94% (active)

Q: With CCNC(=O)COc1ccc(Cl)cc1Cl as the compound, how does the growth inhibition read?
A: 2%

Q: With CCN1CCC(O)(/C=C/c2ccc(Cl)c(Cl)c2)C(C(=O)/C=C/c2ccc(Cl)c(Cl)c2)C1 (configuration not stated) as the compound, how does the growth inhibition read?
A: 100% (active)

Q: Which growth inhibition does the source give for Nc1ccc(-c2ccc(N)cc2S(=O)(=O)O)c(S(=O)(=O)O)c1 here?
A: -5%

Q: With COc1ccc2c(c1)CCc1c(-c3noc4c3CCc3cc(OC)ccc3-4)noc1-2 as the compound, how does the growth inhibition read?
A: 19%

Q: For Cc1ccc(NC(=S)N(CCC#N)C2CCCCC2)cc1C, which growth inhibition is on record?
A: -21%

Q: Which growth inhibition does the source give for COc1ccc2c(c1)CC1c3c(ccc(OC)c3O)CC2N1C (configuration not stated) here?
A: 37%

Q: Which growth inhibition does the source give for CCN(CC)CCCC(C)Nc1c2ccccc2nc2c(C)cc(Br)cc12 (configuration not stated) here?
A: 61%

Q: For O=C(O)c1cc2ccc3cccc4ccc(c1)c2c34, which growth inhibition is on record?
A: 89% (active)

Q: For CCOC(=O)NC(=S)Nc1ccsc1, which growth inhibition is on record?
A: -1%

Q: With CC(C)CCC(C)(C)c1cc(O)ccc1O as the compound, how does the growth inhibition read?
A: 99% (active)

Q: Which growth inhibition does the source give for COc1ccc(C(c2cc3c(cc2O)OCO3)N2CCOCC2)c(OC)c1OC (configuration not stated) here?
A: 97% (active)

Q: Which growth inhibition does the source give for CCOC(=O)C1=C(C)NC(C)=C(C(=O)OCC)C1c1c(-c2ccccc2)noc1C here?
A: 62%

Q: With O=C(CCl)Oc1ccc(Sc2ccc(OC(=O)CCl)cc2)cc1 as the compound, how does the growth inhibition read?
A: 98% (active)

Q: For Nc1ccc2[nH]c3ccccc3c2c1, which growth inhibition is on record?
A: 1%

same assay, conditions: S. cerevisiae mec2-1 strain, at 50.0 µM, stronger effect = higher value

Q: Which growth inhibition does the source give for CCCCCCCCCCCCCCCBr here?
A: 49.6%

Q: With CCCCCCCCCCCC(=O)OCC(C)C as the compound, how does the growth inhibition read?
A: -13%

Q: For O[Si](O)(c1ccccc1)c1ccccc1, which growth inhibition is on record?
A: 93% (active)

Q: With O=C(c1ccccc1)C(C(=O)c1ccccc1)c1ccc2ccccc2n1 as the compound, how does the growth inhibition read?
A: 2.75%

Q: Which growth inhibition does the source give for O=C1C=CC(=O)N1c1ccccc1[N+](=O)[O-] here?
A: 99.5% (active)

Q: With CCCCCCCCCCCC(O)=C1C(=O)CC(O)CC1=O (configuration not stated) as the compound, how does the growth inhibition read?
A: 91.6% (active)

Q: With OCCc1cccc2ccc3ccccc3c12 as the compound, how does the growth inhibition read?
A: 92.8% (active)

Q: With O=C1C(=O)C(Cl)=C(Cl)C(Cl)=C1Cl as the compound, how does the growth inhibition read?
A: 99.7% (active)

Q: For O=C1C=CC2C(=O)c3ccccc3C(=O)C2=C1 (configuration not stated), which growth inhibition is on record?
A: 63.5%

Q: With O=C(N(c1ccc(Cl)cc1)c1ccc(Cl)cc1)C(Cl)(Cl)Cl as the compound, how does the growth inhibition read?
A: 5.7%

Q: With COc1cccc2c1S(=O)(=O)C(c1ccccc1)=CC2=O as the compound, how does the growth inhibition read?
A: 99.2% (active)

Q: Which growth inhibition does the source give for COc1cc(-c2nn3c(=O)n(-c4ccc(Cl)cc4)c(=O)nc3s2)cc(OC)c1OC here?
A: -0.6%

Q: Which growth inhibition does the source give for O=[N+]([O-])C1(CO)COC(CCc2ccccc2)OC1 (configuration not stated) here?
A: 78.2% (active)

Q: With COc1ccc(C(=O)CCc2c[nH]c3ccccc23)c(O)c1 as the compound, how does the growth inhibition read?
A: 13.8%

Q: For CC/C(=C(\CC)c1ccc(OCCN2CCOCC2)cc1)c1ccc(OCCN2CCOCC2)cc1, which growth inhibition is on record?
A: 70.5% (active)

Q: Which growth inhibition does the source give for CCCCCCCCCCCN1C(=O)c2ccccc2S1(=O)=O here?
A: 0.5%

Q: For CCCCCCCCCCCC(=O)NN, which growth inhibition is on record?
A: 97.6% (active)

Q: For CCN1CCC(O)(/C=C/c2ccccc2)C(C(=O)/C=C/c2ccccc2)C1 (configuration not stated), which growth inhibition is on record?
A: 98.2% (active)

Q: For NC(=S)NNCCC(=O)Nc1ccccc1C(F)(F)F, which growth inhibition is on record?
A: 12.2%

Q: For NS(=O)(=O)c1ccc(N=Cc2c3ccccc3nc3cc(Cl)ccc23)cc1, which growth inhibition is on record?
A: 49.1%

Q: For Nc1ccc(O)c(=O)cc1, which growth inhibition is on record?
A: 45.1%

Q: For Oc1ccc[nH]c1=S, which growth inhibition is on record?
A: 12.2%

Q: With COc1cccc2c1C(=O)c1c(O)c3c(c(O)c1C2=O)C[C@@](O)(/C(C)=N/NC(=O)c1ccc(Cl)c(Cl)c1)C[C@@H]3OC1CC(N)C(O)C(C)O1 (some centres not stated) as the compound, how does the growth inhibition read?
A: 50.4%

Q: For O=C1c2ccccc2C(=O)c2c1ccc(O)c2O.[Cu], which growth inhibition is on record?
A: 96.7% (active)

Q: With CCC(=O)C(C(=O)CC)c1c(OC(=O)c2ccccc2)ccc(O)c1C(=O)OC as the compound, how does the growth inhibition read?
A: 47.9%

Q: Which growth inhibition does the source give for CC(C)CCCC(C)C1CCC2(C)C3=CCC4C(C)(CCC(O)C4(C)C)C3=CCC12C (configuration not stated) here?
A: 73% (active)
